In the library only some 2.3% were active in any assay of this set; here they are far more common.
SIRT5 block: inhibitors of human sirtuin-5 desuccinylase; AID 652115; Q9NXA8; inhibition, % at 15 µM; Purified SirT5, succinyl-peptide AMC, trypsin-coupled fluorescence; actives 1.1% (n = 330,000); in the data active = inhibition above about 15%; inconclusive = no clear call, values can overlap the other calls
Rtt109 HAT inh: C. albicans Rtt109 histone acetyltransferase inhibition; Q5AAJ8; purified Rtt109/Vps75, ThioGlo CoA-SH fluorescence, 4 h; AID 540336; inhibition, % at 34.9 µM; actives 0.16% (n = 330,000);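 active = inhibition of at least 50% in every replicate; inconclusive = best replicate reaches 50% inhibition but some replicates fall short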
ERp5 block: inhibitors of human ERp5. AID 651711. Q15084. inhibition, % at 9.99 µM. actives 0.05% (n = 350,000). ERp5 insulin aggregation, absorbance 650 nm, 90 min;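 active = mean replicate inhibition above about 25%, with every replicate also reaching it, limit read from the data, passing the limit was not always enough; inconclusive = only one of those two criteria met; inactive = neither criterion met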
Target sequence (Q15084 whole entry, looked up): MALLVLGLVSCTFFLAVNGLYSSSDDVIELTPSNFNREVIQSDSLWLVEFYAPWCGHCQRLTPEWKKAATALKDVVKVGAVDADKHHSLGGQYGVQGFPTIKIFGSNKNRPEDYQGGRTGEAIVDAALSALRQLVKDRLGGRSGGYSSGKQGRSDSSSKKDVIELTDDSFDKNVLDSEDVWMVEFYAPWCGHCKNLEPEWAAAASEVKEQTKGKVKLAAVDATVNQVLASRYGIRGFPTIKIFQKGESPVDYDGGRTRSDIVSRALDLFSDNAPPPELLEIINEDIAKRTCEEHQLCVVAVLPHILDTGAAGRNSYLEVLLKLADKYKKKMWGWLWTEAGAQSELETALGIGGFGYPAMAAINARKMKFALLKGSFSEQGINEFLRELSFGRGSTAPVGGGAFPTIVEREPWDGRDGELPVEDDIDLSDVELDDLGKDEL
DENV2 CPE rescue: DENV2-induced cell death inhibition | CPE inhibition, % at 9.99 µM | DENV2-infected cells, cytopathic effect rescue, plate reader | actives 1.7% (n = 350,000); in the data active = CPE inhibition above about 20%, passing the limit was not always enough; inconclusive = no clear call, values can overlap the other calls; tested in BHK-21 cells;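 note: 0% = median of neutral control wells and 100% = median of positive control wells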
PDI turbidity: inhibitors of human protein disulfide isomerase; P07237; PDI insulin aggregation turbidity, A650, 90 min; inhibition, % at 10 µM; actives 0.052% (n = 350,000); AID 588391;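 active = mean inhibition across replicates of 30% or more, whatever share of single replicates reach that level; inconclusive = mean inhibition below 30% while every single replicate reaches 30%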
Active calls of the source: *; ? = inconclusive; / = not tested or not shown; ! = not active in a repeat.

SMILES	SIRT5 block	Rtt109 HAT inh	ERp5 block	DENV2 CPE rescue	PDI turbidity
C[C@@H]1CN([C@H](C)CO)C(=O)Cc2cc(NS(=O)(=O)c3ccc(Cl)cc3)ccc2O[C@@H]1CN(C)Cc1ccc(Cl)c(Cl)c1	16*	/	11	-1	/
C[C@H]1CN([C@@H](C)CO)C(=O)c2cc(NS(=O)(=O)c3ccccc3)ccc2O[C@@H]1CN(C)Cc1ccc(Oc2ccccc2)cc1	11	/	0	-7	/
O=S(=O)(c1ccc(F)cc1)N1CCCCN2[C@H](C1)[C@@H](c1ccc(C#CC3CCCC3)cc1)[C@@H]2CO	1	/	1	-10	/
CCOC(=O)[C@@H]1[C@H]2COc3ccc(Br)cc3[C@@H]2N2C(=O)N(c3cccc(Cl)c3)C(=O)[C@@]12C	/	0	0	68*	1
COc1ccc(CN(C)C[C@H]2Oc3c(NS(=O)(=O)c4ccc(C)cc4)cccc3C(=O)N([C@H](C)CO)C[C@@H]2C)cc1	1	/	-2	31*	/
CC(C)c1cn(CC[C@H]2CC[C@H](NS(=O)(=O)c3ccc(F)cc3)[C@@H](CO)O2)nn1	20*	/	0	18	/
Cc1ccc(S(=O)(=O)N2CC[C@@H]3[C@@H](CO)Nc4ccc(Br)cc4[C@@H]32)cc1	3	/	1	?	/
O=C1NN(c2ccc(F)c(Cl)c2)C(=O)/C1=C\c1cccc(OC(=O)c2cccs2)c1	/	84*	/	/	-16
COc1ccc(-c2cn(CC[C@H]3CC[C@@H](NC(=O)Cc4ccccn4)[C@H](CO)O3)nn2)cc1	-3	/	5	-4	/
COCCNC(=O)/C(C#N)=C/c1cc(C)n(C2CCCCC2)c1C	16*	3	3	?	5
CC[n+]1c(C)sc2cc(OC)ccc21	-5	2	2	-3	5
C[C@H]1CN([C@@H](C)CO)C(=O)CCCn2nncc2CO[C@@H]1CN(C)S(=O)(=O)c1ccccc1F	-3	/	-2	70*	/
C[C@@H]1CN([C@@H](C)CO)C(=O)Cc2cc(NS(=O)(=O)c3cccs3)ccc2O[C@H]1CN(C)CC1CCCCC1	15*	/	5	-6	/
C[C@@H]1CN([C@@H](C)CO)C(=O)Cc2cc(NC(=O)C3CCCCC3)ccc2O[C@H]1CN(C)C(=O)Nc1ccc(C(F)(F)F)cc1	3	/	-1	-2	/
N#C[C@H]1[C@@H](c2ccccc2-c2ccc(F)cc2)[C@@H](CO)N1C(=O)NC1CCCC1	2	/	-4	3	/
CO[C@H]1CN(C)C(=O)c2ccc(NC(=O)NC(C)C)cc2OC[C@H](C)N(Cc2ccccc2)C[C@H]1C	23*	/	-4	0	/
CC/C=C\C/C=C\C/C=C\CCCCCCCC(=O)O	17*	17	4	-5	-2
CN1c2ccc(-c3cccc(F)c3)cc2[C@H]2[C@H](CCN2C(=O)c2ccccc2F)[C@H]1CO	6	/	-4	69*	/
CCCC(=O)N1CCC2(CC1)CN(C(=O)C1CC1)[C@H](CO)c1[nH]c3cc(OC)ccc3c12	2	/	0	34*	/
CCn1c(SCC(=O)N2CCCCCC2)nc2c([nH]c3ccccc32)c1=O	-9	2	3	63*	1
CO[C@@H]1CN(C)C(=O)c2cc(NC(=O)c3ccc4c(c3)OCO4)ccc2OC[C@@H](C)NC[C@@H]1C	-1	/	1	-5	/
C[C@H]1CN([C@@H](C)CO)C(=O)Cc2cc(NS(=O)(=O)c3ccccc3)ccc2O[C@@H]1CN(C)C(=O)NC1CCCCC1	0	/	-7	0	/
CCCCC[C@H](C)N1C[C@@H](COCc2ccccc2)Oc2cc(N3CC[C@H](N(C)C)C3)ccc2S1(=O)=O	-4	/	4	61*	/
O=C(C[C@H]1CC[C@H]2[C@@H](COC[C@H](O)CN2Cc2cccc(C(F)(F)F)c2)O1)NCc1ccc(Cl)cc1	0	/	0	?	/
COc1ccc2c3c([nH]c2c1)[C@H](CO)N(Cc1cccc(Cl)c1)CC31CCN(C(C)=O)CC1	/	/	/	11	/
SMILES	SIRT5 block	Rtt109 HAT inh	ERp5 block	DENV2 CPE rescue	PDI turbidity
Cc1cc(N2C(=O)C=CC2=O)c([N+](=O)[O-])cc1C	/	116*	/	/	-2
Cn1c(C(=O)N/N=C/c2ccccc2)cc2ccccc21	-4	3	-3	88*	-4
O=C(C1CCCC1)N1[C@@H](CO)[C@@H]2c3ccccc3N(S(=O)(=O)c3ccccc3)C[C@@H]21	-3	/	-1	16	/
CSCCC(c1nnnn1-c1c(C)cccc1C)N1CCN(C/C=C/c2ccccc2)CC1 (configuration not stated)	11	/	-1	4	/
C[C@@H]1CN([C@H](C)CO)C(=O)c2cc(NC(=O)CCCN(C)C)ccc2O[C@@H](C)CCCCO[C@H]1CN(C)S(=O)(=O)c1ccc(F)cc1	-4	/	-2	17	/
Nc1ccccc1C(=O)N=Nc1[nH]c(N)c2ccccc12	18*	-11	-3	-3	9
O=C(C[C@@H]1CC[C@H]2[C@@H](COC[C@H](O)CN2C(=O)c2cnccn2)O1)NCc1ccc(F)cc1	1	/	-1	5	/
Cc1cccnc1NC(=O)c1ccc(S(=O)(=O)N2CCC(C)CC2)cc1	0	12	-9	5	1
O=C(C[C@H]1CC[C@@H](NC(=O)C2CCOCC2)[C@@H](CO)O1)NCC1CC1	1	/	1	3	/
COc1ccc(S(=O)(=O)Nc2ccc3c(c2)CC(=O)N([C@@H](C)CO)C[C@@H](C)[C@H](CN(C)CC2CCCCC2)O3)cc1	24*	/	-3	-3	/
O=C(NC[C@H]1N[C@H](CO)[C@@H]1c1ccc(C2=CCCC2)cc1)C1CC1	/	/	/	0	/
C[C@H](CO)N1C[C@H](C)[C@@H](CN(C)Cc2ccc(O)cc2)OCc2cnnn2CCCC1=O	0	/	-1	42*!	10
CCC(=O)Nc1ccc2c(c1)C(=O)N(C)C[C@@H](OC)[C@H](C)CN(CCc1ccccc1)[C@@H](C)CO2	-1	/	-3	-7	/
N#Cc1cccc(-c2ccc([C@@H]3[C@H](CO)N4CCCCN(C(=O)Nc5ccc(F)cc5)C[C@@H]34)cc2)c1	/	/	-4	26*	/
CCOc1ccccc1N(C)C(=O)c1cn(CC)c(=O)c2cc(OC)c(OC)cc12	20*	-1	-11	5	-9
CO[C@H]1CN(C)C(=O)c2cc(NC(=O)Nc3cc(F)ccc3F)ccc2OC[C@H](C)N(C(=O)c2cnccn2)C[C@@H]1C	/	/	3	0	/
COc1ccc(C(=O)N2CCN(C3CCCCC3)CC2)cc1OC	5	5	1	31*	0
O=C(NCc1ccc(Cl)cc1)c1ccccc1CCc1ccccc1	/	52*	/	/	3
